Legend:
Assay in all cases: DAPPL (digital affinity profiling via proximity ligation, sequencing); 10 mM Tris-HCl pH 7.5, 50 mM NaCl, 1 mM DTT, 4% glycerol, room temperature, 30 min; GST-TFs on glutathione beads, 16-mer random dsDNA library, 0.1% formaldehyde crosslink after washing; high values mean tight binding
Details in all cases: protein: recombinant; tags: N-terminal GST; dsDNA, one strand shown
FLI1 = target: T1, FLI1 (Homo sapiens, UniProt Q01543 1-452)
T1 sequence: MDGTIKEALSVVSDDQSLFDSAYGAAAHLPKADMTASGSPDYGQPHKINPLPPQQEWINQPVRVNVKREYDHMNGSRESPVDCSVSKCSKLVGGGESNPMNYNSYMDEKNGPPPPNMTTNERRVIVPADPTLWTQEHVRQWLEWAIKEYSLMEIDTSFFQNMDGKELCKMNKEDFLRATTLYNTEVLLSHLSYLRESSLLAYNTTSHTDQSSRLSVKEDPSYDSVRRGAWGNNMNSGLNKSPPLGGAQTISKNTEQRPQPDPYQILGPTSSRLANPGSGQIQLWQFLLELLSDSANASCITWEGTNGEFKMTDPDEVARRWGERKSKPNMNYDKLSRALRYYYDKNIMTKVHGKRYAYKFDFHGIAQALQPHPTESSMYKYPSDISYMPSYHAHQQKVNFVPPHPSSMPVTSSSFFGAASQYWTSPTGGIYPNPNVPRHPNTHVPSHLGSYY
Summary of the method: (§1)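 Human transcription factors were made in yeast as GST fusions, captured on glutathione beads and barcoded with DNA. With a tag-only sample included, the pool was incubated with 200 nmole of a random double-stranded 16-mer DNA library in Tris/NaCl/DTT/glycerol buffer at room temperature for 30 min, then crosslinked with 0.1% formaldehyde after washing, ligated by proximity, amplified and sequenced. For binding signal, each hexamer's read frequency for a factor is divided by its frequency for the tag-only sample.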

GABPA = target: T2, GABPA (Homo sapiens, UniProt Q06546 1-454)
T2 sequence: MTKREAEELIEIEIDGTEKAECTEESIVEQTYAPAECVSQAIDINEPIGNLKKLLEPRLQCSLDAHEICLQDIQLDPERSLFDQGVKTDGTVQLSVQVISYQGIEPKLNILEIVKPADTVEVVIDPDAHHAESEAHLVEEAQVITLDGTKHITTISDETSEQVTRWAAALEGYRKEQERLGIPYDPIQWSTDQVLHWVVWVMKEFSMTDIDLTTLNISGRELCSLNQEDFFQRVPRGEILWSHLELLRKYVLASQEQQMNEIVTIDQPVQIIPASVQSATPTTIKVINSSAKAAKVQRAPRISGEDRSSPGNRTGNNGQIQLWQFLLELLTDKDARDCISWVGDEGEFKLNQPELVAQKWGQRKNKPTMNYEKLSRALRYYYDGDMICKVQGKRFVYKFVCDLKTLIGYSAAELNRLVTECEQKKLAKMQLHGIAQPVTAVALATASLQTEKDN
Summary of the method: as §1

ELF1 = ELF1 (Homo sapiens, UniProt P32519 1-619)
ELF1, sequence (P32519 whole entry): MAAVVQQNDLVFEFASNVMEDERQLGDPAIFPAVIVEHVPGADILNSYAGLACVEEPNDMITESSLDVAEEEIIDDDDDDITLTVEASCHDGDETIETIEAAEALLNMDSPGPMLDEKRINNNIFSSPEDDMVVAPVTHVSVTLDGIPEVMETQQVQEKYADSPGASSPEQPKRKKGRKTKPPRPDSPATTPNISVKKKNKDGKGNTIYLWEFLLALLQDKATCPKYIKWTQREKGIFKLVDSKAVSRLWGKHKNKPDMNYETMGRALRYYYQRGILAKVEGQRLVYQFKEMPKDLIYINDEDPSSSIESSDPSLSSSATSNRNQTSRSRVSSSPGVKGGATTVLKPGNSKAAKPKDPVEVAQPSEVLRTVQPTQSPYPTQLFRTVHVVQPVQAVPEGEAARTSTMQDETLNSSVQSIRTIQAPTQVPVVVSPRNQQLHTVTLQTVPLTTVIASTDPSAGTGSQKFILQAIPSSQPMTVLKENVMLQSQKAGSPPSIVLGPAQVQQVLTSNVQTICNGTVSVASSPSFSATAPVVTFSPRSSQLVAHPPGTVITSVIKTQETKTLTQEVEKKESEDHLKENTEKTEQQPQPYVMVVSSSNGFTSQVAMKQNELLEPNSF
Summary of the method: as §1

EHF = target: T3, EHF (Homo sapiens, UniProt Q9NZC4 1-300)
T3 sequence: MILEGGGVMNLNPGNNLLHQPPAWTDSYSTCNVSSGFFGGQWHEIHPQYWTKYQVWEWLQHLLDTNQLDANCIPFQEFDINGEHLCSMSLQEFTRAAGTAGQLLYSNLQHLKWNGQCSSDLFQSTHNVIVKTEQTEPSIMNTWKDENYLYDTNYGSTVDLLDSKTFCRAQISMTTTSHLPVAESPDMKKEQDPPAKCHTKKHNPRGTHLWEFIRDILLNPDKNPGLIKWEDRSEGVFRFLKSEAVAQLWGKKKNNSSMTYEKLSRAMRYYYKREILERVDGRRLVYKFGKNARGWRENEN
Summary of the method: as §1

SPIB = SPIB (Homo sapiens, UniProt Q01892 1-262)
SPIB, sequence (Q01892 whole entry): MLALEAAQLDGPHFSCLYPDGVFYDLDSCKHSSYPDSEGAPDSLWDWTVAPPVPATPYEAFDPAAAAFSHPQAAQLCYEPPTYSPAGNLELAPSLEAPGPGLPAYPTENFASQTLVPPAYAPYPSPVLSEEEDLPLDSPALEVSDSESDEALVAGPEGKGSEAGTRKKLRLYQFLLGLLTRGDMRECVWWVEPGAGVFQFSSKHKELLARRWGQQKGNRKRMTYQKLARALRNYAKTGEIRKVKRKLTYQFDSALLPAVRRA
Summary of the method: as §1

ELK3 = target: T4, ELK3 (Homo sapiens, UniProt P41970 1-407)
T4 sequence: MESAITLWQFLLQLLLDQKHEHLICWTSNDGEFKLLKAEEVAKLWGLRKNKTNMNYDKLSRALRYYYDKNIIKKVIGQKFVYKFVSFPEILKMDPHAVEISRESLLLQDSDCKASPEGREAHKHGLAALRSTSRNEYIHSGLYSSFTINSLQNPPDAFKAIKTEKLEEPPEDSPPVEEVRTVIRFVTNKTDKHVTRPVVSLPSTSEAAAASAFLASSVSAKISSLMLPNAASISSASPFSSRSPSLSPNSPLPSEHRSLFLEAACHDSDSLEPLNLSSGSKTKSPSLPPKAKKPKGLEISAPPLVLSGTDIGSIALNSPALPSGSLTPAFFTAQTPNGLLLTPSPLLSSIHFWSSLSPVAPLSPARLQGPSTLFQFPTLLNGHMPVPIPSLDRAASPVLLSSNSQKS
Summary of the method: as §1

SPIC = target: T5, SPIC (Homo sapiens, UniProt Q8N5J4 1-248)
T5 sequence: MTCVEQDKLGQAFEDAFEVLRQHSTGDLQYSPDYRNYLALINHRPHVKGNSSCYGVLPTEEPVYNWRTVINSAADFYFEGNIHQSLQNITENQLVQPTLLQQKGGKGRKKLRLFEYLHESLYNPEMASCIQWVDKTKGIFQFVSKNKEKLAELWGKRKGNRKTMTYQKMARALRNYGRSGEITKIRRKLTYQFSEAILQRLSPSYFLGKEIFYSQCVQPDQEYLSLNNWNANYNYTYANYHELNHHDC
Summary of the method: as §1

ELF4 = ELF4 (Homo sapiens, UniProt Q99607 1-663)
ELF4, sequence (Q99607 whole entry): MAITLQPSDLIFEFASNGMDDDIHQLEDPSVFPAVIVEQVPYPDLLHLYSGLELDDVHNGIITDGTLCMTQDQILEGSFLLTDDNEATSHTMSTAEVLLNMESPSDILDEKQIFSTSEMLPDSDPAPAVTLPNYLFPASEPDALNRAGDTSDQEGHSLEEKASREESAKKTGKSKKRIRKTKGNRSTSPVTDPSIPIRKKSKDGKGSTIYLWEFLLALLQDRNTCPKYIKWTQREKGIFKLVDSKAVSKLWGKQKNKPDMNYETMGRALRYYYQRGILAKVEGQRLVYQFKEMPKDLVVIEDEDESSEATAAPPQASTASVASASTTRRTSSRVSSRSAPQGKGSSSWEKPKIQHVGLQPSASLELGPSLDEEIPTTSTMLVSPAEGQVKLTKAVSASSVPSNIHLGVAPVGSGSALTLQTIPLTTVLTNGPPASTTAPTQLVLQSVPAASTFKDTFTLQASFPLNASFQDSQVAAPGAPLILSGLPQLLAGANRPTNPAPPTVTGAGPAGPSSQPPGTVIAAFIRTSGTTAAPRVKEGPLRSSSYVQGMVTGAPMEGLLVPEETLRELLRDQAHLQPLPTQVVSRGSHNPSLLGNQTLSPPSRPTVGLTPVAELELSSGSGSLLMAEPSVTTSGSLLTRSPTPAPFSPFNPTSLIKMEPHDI
Summary of the method: as §1

ELK4 = target: T6, ELK4 (Homo sapiens, UniProt P28324-2 1-405)
T6 sequence: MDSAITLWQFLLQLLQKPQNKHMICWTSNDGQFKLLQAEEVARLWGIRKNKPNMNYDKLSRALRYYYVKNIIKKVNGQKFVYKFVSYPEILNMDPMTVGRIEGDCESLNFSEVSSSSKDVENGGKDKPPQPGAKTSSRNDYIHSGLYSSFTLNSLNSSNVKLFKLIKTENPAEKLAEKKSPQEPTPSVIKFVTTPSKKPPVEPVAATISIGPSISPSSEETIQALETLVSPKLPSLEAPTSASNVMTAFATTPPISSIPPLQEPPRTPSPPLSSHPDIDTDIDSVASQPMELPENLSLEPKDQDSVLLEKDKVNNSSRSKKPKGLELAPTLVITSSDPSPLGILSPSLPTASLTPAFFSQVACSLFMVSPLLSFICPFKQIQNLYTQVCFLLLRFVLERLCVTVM
Summary of the method: as §1

ETV2 = target: T7, ETV2 (Homo sapiens, UniProt O00321 1-342)
T7 sequence: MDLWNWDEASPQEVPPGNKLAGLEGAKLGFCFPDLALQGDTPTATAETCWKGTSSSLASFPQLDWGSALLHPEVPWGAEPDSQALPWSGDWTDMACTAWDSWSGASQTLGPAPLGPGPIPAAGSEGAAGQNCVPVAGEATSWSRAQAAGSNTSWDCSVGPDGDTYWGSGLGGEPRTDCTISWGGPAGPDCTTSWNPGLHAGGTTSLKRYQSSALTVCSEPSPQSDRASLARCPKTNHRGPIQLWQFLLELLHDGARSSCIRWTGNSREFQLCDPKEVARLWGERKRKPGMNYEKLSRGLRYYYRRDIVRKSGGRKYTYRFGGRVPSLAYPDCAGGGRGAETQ
Summary of the method: as §1

ELF3 = target: T8, ELF3 (Homo sapiens, UniProt P78545 1-371)
T8 sequence: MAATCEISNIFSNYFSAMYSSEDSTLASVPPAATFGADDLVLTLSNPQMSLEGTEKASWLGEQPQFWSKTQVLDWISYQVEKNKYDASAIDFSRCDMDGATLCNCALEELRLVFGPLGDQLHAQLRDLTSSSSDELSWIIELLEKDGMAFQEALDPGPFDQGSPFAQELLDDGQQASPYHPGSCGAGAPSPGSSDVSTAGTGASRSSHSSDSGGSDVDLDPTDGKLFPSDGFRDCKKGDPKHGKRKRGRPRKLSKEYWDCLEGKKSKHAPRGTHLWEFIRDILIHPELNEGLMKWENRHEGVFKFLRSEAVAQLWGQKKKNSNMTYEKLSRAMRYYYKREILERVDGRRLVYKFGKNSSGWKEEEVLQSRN
Summary of the method: as §1

ERF = target: T9, ERF (Homo sapiens, UniProt P50548 1-548)
T9 sequence: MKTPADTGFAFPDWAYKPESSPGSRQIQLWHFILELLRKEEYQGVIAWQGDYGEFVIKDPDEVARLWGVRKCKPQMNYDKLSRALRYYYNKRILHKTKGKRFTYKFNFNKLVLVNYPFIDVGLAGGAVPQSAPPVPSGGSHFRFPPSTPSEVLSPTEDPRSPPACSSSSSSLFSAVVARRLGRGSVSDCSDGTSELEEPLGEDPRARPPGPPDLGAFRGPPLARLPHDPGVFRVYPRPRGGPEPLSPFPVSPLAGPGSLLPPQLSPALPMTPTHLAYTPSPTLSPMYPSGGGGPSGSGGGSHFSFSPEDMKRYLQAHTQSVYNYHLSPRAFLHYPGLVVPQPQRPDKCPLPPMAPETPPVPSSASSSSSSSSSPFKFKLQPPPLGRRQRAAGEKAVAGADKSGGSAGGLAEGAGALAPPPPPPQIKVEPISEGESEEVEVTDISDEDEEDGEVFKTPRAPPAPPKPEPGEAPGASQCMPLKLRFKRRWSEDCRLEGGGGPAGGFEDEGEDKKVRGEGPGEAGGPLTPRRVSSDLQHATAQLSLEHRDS
Summary of the method: as §1

ETV3L = target: T10, ETV3L (Homo sapiens, UniProt Q6ZN32 1-361)
T10 sequence: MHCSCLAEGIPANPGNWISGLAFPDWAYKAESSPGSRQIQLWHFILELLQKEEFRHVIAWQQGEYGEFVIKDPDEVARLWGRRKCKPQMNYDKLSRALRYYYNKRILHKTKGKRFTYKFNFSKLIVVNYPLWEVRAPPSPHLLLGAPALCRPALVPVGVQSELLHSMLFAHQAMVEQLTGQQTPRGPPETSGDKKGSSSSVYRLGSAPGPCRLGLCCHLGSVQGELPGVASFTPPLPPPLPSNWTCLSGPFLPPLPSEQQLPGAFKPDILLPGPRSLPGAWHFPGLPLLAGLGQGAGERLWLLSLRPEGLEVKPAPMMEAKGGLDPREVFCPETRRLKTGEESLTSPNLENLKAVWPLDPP
Summary of the method: as §1

ETS2 = target: T11, ETS2 (Homo sapiens, UniProt P15036 1-469)
T11 sequence: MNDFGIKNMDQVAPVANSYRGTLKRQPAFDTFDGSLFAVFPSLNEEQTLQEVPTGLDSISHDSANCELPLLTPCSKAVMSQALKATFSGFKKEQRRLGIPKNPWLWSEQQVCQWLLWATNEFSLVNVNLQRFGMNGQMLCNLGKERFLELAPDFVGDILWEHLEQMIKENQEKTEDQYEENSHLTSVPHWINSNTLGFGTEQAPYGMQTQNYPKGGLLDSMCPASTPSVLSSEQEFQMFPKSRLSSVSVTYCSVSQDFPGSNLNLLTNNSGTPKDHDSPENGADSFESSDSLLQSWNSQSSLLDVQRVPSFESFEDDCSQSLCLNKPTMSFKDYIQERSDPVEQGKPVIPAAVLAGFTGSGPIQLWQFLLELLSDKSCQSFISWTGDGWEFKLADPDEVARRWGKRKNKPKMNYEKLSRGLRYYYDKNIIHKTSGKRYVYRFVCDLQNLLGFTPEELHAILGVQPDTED
Summary of the method: as §1

ETV7 = target: T12, ETV7 (Homo sapiens, UniProt Q9Y603 1-341)
T12 sequence: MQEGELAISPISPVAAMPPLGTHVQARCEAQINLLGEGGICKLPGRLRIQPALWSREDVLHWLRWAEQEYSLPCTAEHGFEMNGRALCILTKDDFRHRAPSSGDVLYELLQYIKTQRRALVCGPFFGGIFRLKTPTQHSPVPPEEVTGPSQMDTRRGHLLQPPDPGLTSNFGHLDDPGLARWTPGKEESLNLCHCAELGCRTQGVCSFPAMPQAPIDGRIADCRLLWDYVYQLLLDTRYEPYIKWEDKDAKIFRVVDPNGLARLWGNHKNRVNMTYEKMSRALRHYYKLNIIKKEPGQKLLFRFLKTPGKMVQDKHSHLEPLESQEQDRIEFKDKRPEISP
Summary of the method: as §1

ETV6 = ETV6 (Homo sapiens, UniProt P41212 1-452)
ETV6, sequence (P41212 whole entry): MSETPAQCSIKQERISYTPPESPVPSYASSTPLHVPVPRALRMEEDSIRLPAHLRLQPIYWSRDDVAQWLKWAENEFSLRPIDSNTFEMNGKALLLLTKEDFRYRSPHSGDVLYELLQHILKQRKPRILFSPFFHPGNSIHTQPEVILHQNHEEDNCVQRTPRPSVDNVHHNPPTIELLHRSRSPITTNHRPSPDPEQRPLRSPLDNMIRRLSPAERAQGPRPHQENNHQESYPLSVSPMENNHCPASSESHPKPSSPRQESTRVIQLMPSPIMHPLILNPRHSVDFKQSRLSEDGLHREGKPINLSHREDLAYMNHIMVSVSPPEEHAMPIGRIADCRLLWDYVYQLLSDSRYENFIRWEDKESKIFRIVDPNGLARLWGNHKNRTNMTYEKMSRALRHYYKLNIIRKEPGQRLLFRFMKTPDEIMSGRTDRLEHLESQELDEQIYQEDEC
Summary of the method: as §1

## CATTGC
FLI1
  binding signal: 1.22 fold enrichment (6-mer frequency, TF over GST control)
GABPA
  binding signal: 1.08 fold enrichment (6-mer frequency, TF over GST control)
ELF1
  binding signal: 1.09 fold enrichment (6-mer frequency, TF over GST control)
EHF
  binding signal: 1.15 fold enrichment (6-mer frequency, TF over GST control)
SPIB
  binding signal: 1 fold enrichment (6-mer frequency, TF over GST control)
ELK3
  binding signal: 1.15 fold enrichment (6-mer frequency, TF over GST control)
SPIC
  binding signal: 1.16 fold enrichment (6-mer frequency, TF over GST control)
ELF4
  binding signal: 1.11 fold enrichment (6-mer frequency, TF over GST control)
ELK4
  binding signal: 1.04 fold enrichment (6-mer frequency, TF over GST control)
ETV2
  binding signal: 1.3 fold enrichment (6-mer frequency, TF over GST control)
ELF3
  binding signal: 1.04 fold enrichment (6-mer frequency, TF over GST control)
ERF
  binding signal: 1.11 fold enrichment (6-mer frequency, TF over GST control)
ETV3L
  binding signal: 1.08 fold enrichment (6-mer frequency, TF over GST control)
ETS2
  binding signal: 1.17 fold enrichment (6-mer frequency, TF over GST control)
ETV7
  binding signal: 1.14 fold enrichment (6-mer frequency, TF over GST control)
ETV6
  binding signal: 1.09 fold enrichment (6-mer frequency, TF over GST control)
